# SARS PLpro yeast = SARS-CoV PLP inhibition in yeast | 330,000 compounds, 0.19% hits | AID 485353 | S. cerevisiae expressing SARS-CoV PLpro, growth rescue | Potency, µM (titrated, usually from 32.9 µM), without a hit: at the highest dose activity, positive = growth rescue, usual class: activators; further: potency means the concentration at half of the fitted maximal effect; 0% is about no effect; nearly all actives have a fitted effect of over 55% in size
# Pf growth 96h = inhibits malaria parasite growth, 96 h; P. falciparum luciferase reporter growth, 96 h; Potency, µM (doses to about 28.7 µM), without a hit: at the highest dose activity change, negative = inhibition, actives largely listed as inhibitors; 320,000 compounds, 6.9% hits; active means well fitted inhibition curve with a large enough effect; inconclusive means small, poorly fitted or top-dose-only effect, or another doubt; inactive means no such curve, though single readings can be large or run the other way; further: potency means the concentration at half of the fitted maximal effect; on the % scale 0 is the no-effect control and ±100 the full control effect
#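 Plates of compound plus infected erythrocytes (2% hematocrit, 0.05% parasitemia final) incubate 96 hours, 37 C, 5% CO2. Detection reagent added; reduced luminescence from the parasites' luciferase reporter flags inhibition.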
# CHX counter = counter-screen hit for Shiga toxin inhibitors, cycloheximide. 300,000 compounds, 12% hits. AID 2314. cell reporter, cycloheximide protein synthesis inhibition counterscreen. max response, %; in the data active means max response mostly above about 13%, no sharp cut-off; inactive means mostly below about 14%; further: read at 38.3 µM for the half of the compounds with a filed dose; 0% is about no effect
# Shiga inhibitor = inhibitors of Shiga toxin in Vero cells; Vero cells, Shiga toxin protein synthesis inhibition reporter; inhibition, % at 38.7 µM; 290,000 compounds, 9.2% hits; in the data active means inhibition mostly above about 28%, no sharp cut-off; inactive means mostly below about 43%; further: 0% is about no effect
# NS1 inh = influenza NS1 inhibition; Potency, µM (series often up to 46.1 µM), inactives show top-dose activity, positive = more growth; 270,000 compounds, 0.4% hits; AID 2326; further: potency means the concentration at half of the fitted maximal effect; actives are rising curves; nearly all actives have a fitted effect of over 50% in size
#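 Recovery from NS1-induced slow growth read by OD600 in budding yeast switched to galactose assay medium (pH 6.0, -URA) at 1:100 dilution. Compound 23 nl per well; the matching strain lacking NS1 serves as control.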
# Pf growth 48h = P. falciparum growth inhibition at 48 hours (one generation). P. falciparum luciferase growth in erythrocytes, 48 h. Potency, µM (highest dose often 28.7 µM), for the others: at the highest dose activity change, negative = inhibition, most hits filed as inhibitors. 310,000 compounds, 5.9% hits. AID 504832; active means well fitted inhibition curve with a large enough effect; inconclusive means small, poorly fitted or top-dose-only effect, or another doubt; inactive means no such curve, though single readings can be large or run the other way; further: potency means the concentration at half of the fitted maximal effect; on the % scale 0 is the no-effect control and ±100 the full control effect
#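 Erythrocytes infected with P. falciparum carrying an integrated firefly luciferase reporter (2% hematocrit, 0.1% parasitemia final) were exposed to compounds in RPMI 1640 with 0.5% Albumax at 37 C, 5% CO2. Growth inhibition was scored as reduced luminescence.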
# * hit, by the source's call; u = inconclusive; x = no result shown; ! = a repeat was not active. A selection: hits, their analogues and other compounds. The true share with any hit is near 21%. Unless noted, the call rests on the fitted dose curve.
SMILES,SARS PLpro yeast,Pf growth 96h,CHX counter,Shiga inhibitor,NS1 inh,Pf growth 48h
Cc1nnc(CN(C)C(=O)c2cc(COc3ccc(F)cc3Cl)on2)o1,24%,32%,38*,93*,-4%,107%
COc1ccc(/C=C/CN2CCC(CO)(Cc3ccccc3Cl)CC2)cc1,0%,u,12,17,3%,u
C/C(CC(=O)Nc1ccc2c(c1)OCCO2)=N\NC(=O)COc1ccc(Cl)c(C)c1,-4%,17%,10,-3,-1%,28%
CS(=O)(=O)N(CC(=O)O)Cc1ccccc1,x,x,x,x,3%,x
O=C(CN1CCN(Cc2ccccc2)C1=O)NCCCN1CCOCC1,-2%,2.9µM*,5,-2,5%,x
CSc1ccc(CN(C)C(=O)c2cc3ccccc3o2)cc1,0%,64%,39*,87*,-32%,35%
CC(=O)Nc1ccc(SC[C@H](c2ccccc2)N2CCN(CCc3ccccc3)CCC2=O)cc1,1%,7.4µM*,-1,25,-2%,13µM*
COc1ccc2oc(C(=O)C3CC3)c(N)c2c1,-5%,16%,43*,131*,-10%,90%
CC1=Nc2ccccc2N=C(NC(=O)CN2CCN(c3ccccc3)CC2)C1c1ccccc1 (configuration not stated),0%,u,2,-9,-2%,5.9µM*
Cc1ccc(-c2nn(-c3ccccc3)cc2CNCc2ccccc2)cc1,-2%,-13%,-4,-3,-3%,u
COc1cccc(OCCCn2cc(/C=C3/C(=N)N4C=C(C)SC4=NC3=O)c3ccccc32)c1,6%,u,19*,50*,4%,u
OCCN1CCN(CC/C=C2/c3ccccc3Sc3ccc(C(F)(F)F)cc32)CC1,x,8.3µM*!,-13,-27,-35%,6.6µM*
Cc1cc2ncn(/N=C/c3ccc([N+](=O)[O-])s3)c2cc1C,-87%,3.7µM*,4,-10,-29%,2.6µM*
O=C(COC(=O)c1ccccc1NC(=O)c1ccco1)NC1CCCCC1,1%,x,1,11,-4%,24%
O=C(NC(=S)Nc1ccc(N2CCOCC2)cc1)c1ccc(Cl)cc1,-27%,22%,6,7,14%,16%
CN(C)c1ccc(/C=N/Nc2nc3ccccc3o2)cc1,-1%,45%,5,34,-1%,45%
CO[C@H]1OC2O[C@@]3(C)CC[C@H]4[C@H](C)CC[C@@H]([C@H]1C)[C@@]24OO3 (some centres not stated),x,0.0048µM*,x,x,x,0.0048µM*
COCCNC(=O)C(=O)NCC1OCCN1S(=O)(=O)c1ccc(F)cc1 (configuration not stated),-2%,8%,12,20,-4%,23%
CCOC(=O)c1c(C)[nH]c(C(=O)OCC(=O)NCc2ccc(OC)c(OC)c2)c1C,-13%,u,x,x,x,u
CC(C)N1CN=C(Nc2nc3ccccc3o2)NC1,0%,u,37*,37*,x,31%
O=C1CS/C(=N/N=C/c2ccccc2)N1c1ccc(O)cc1,5%,1.7µM*,-1,7,24%,14%
O=C(NCc1n[nH]c(=S)n1-c1ccc(Cl)c(Cl)c1)c1ccc(S(=O)(=O)N2CCOCC2)cc1,3%,10%,8,1,x,u
COc1ccc(-c2cn(Cc3ccc4c(c3)C(=O)c3ccccc3C4=O)nn2)cc1,-6%,9%,6,14,-3%,u
O=C(NC(=S)Nc1ccc2c(c1)OCCO2)c1ccccc1F,0%,u,41*,145*,-1%,u
COc1cccc(NC(=O)CNC(=O)c2ccc(OC)c(OC)c2)c1,1%,14%,-1,16,-1%,18%
SMILES,SARS PLpro yeast,Pf growth 96h,CHX counter,Shiga inhibitor,NS1 inh,Pf growth 48h
COc1ccc(C(OCC(O)CN(C)C2CCCCC2)c2ccc(OC)cc2)cc1 (configuration not stated),2%,u,-5,-6,-4%,u
O=C(OCC(=O)N1CCCCCC1)c1ccc([N+](=O)[O-])cc1Cl,4%,-11%,15*,27,-1%,u
O=C(NCc1ccc(Cl)cc1)C(=O)c1cn(CC(=O)N2CCOCC2)c2ccccc12,-2%,13µM*,-3,15,5%,19%
Nc1ccccc1C(=O)Nc1ccc(Cl)cc1Cl,-1%,66%,33*,127*,5%,46%
COc1ccc(Cl)cc1-c1nc(SCC(=O)NC2CC2)n[nH]1,0%,1%,9,13,u,0%
Cc1ccc(/C=C/c2ccc(N(C)C)cc2)[n+](C)c1,1%,219%,-5,15,2%,1.2µM*
CC(=O)N1CCN(c2ccc(NC(=O)c3ccc([N+](=O)[O-])cc3Cl)cc2)CC1,-3%,-17%,-2,-15,9%,0%
CN1CCN(CC(=O)Nc2ccc([N+](=O)[O-])cc2Br)CC1,1%,1%,-6,0,-2%,20%
COc1ccc(Cl)cc1NC(=O)C1CC(=O)N(C2CCCCC2)C1 (configuration not stated),13%,u,-1,-9,-6%,u
Clc1ccccc1CSc1cc2c(nn1)-c1ccccc1CC2,-15%,2%,42*,165*,-3%,71%
CCC1(c2ccccc2)NC(=O)N(CC(=O)NCc2ccc(OC)cc2)C1=O (configuration not stated),0%,u,-3,-8,16%,u
O=[N+]([O-])c1ccc(/C=N/Nc2nc3ccccc3o2)cc1,1%,9.3µM*,31*,48*,1%,129%
Cc1cccc(/C=N/c2sc3c(c2C(=O)OC(C)(C)C)CCN(C)C3)c1O,7%,1.9µM*,-3,-10,11%,u
CC1C(=O)CC(c2ccccc2)NC1c1ccccc1 (configuration not stated),13%,-1%,-2,17,-1%,x
COc1cc(OC)c(NS(=O)(=O)c2ccc3c(c2)NC(=O)CO3)cc1Cl,0%,10µM*,-8,-5,19%,4%
Cn1c(=O)c2c(nc(CN3CCN(C(c4ccccc4)c4ccccc4)CC3)n2CCCO)n(C)c1=O,-1%,-5%,-1,-6,-10%,2.9µM*
O=C(Nc1ccnn1C1CCN(Cc2cccc(O)c2)CC1)C1CCCC1,0%,-6%,1,12,-2%,12%

# Source: PubChem (National Center for Advancing Translational Sciences (NCATS))
